Inconclusive results are not listed. Unmarked numbers belong to inactive results. Active and inactive are the calls of the source. Calls follow the shape of the dose curve; as a rule, active = well fitted activation curve with a large enough effect in the main read-out, with a control signal flat (not every such curve was filed as active); inconclusive = small, poorly fitted or top-dose-only effect, or effect the other way, or a change in a side signal; inactive = flat fitted curve, though single readings scatter.
These compounds were tested against 3',5'-cyclic-AMP phosphodiesterase 4B (Homo sapiens) (UniProt Q07343) (assay: qHTS Assay for Inhibitors of PDE-IV (AID 607; also: % of control where 0% means no effect)). Settings: HEK293 ACTOne CNG channel cells, membrane potential fluorescence; series mostly up to 22.9 µM; activation (PDE inhibition): at the top concentration.
Source text: NIH Chemical Genomics Center [NCGC]
NIH Molecular Libraries Screening Centers Network [MLSCN]
The cyclic nucleotide phosphodiesterases (PDEs) are proteins that catalyze hydrolysis of 3', 5'-cyclic nucleotides, such as cyclic adenosine monophosphate (cAMP) and cyclic guanosine monophosphate (cGMP), to their corresponding 5'-nucleotide monophosphates. These enzymes play an important role in controlling cellular concentrations of cyclic nucleotides and have a central role in a variety of intracellular signaling events. cAMP PDEs are emerging as a promising class of drug targets in asthma and cardiovascular disease therapeutic areas.
There are no commercially available cell-based screening assays for PDE inhibitors: currently biochemical assays are done using pure substrates (cAMP or cGMP) and purified recombinant PDE enzymes. As with other biochemical screens on intracellular targets, false positives and false negatives may result from issues involving cell membrane permeability, cellular metabolism, and the like.
Here we report the development of a cell-based screening assay for cAMP phosphodiesterase (PDE) inhibitors. The assay is based on the BD ACTOne# technology (BD Biosciences) which utilizes a modified cyclic nucleotide-gated channel (CNG) to monitor intracellular cAMP changes in live cells. The CNG channel is localized on the plasma membrane, and opens when the intracellular cAMP level increases, resulting in ion flux and cell membrane depolarization. The influx of cations through the CNG channel can be quantified using membrane potential (MP) dyes. We modified the BD ACTOne technology to allow the detection of PDE inhibitors, and performed an inhibitor screen for PDE-IV, which is expressed endogenously in HEK293 cells. We optimized this assay in homogeneous 1536-well plate assay format for high throughput screening.
NCGC Assay Protocol Summary:
The medium contained 10% FBS (Invitrogen), 2 mM L-glutamine, and 250 ug/ml G418 (Cellgro) and 1 ug/ml puromycin (Clontech). ACTOneTM parental cells (BD Biosciences) were maintained in the same medium without puromycin.
The activity of the CNG channel was measured by BD ACTOneTM membrane potential dye kit (BD Biosciences). Forskolin, a positive control for cAMP activation and RO 20-1724, a PDE inhibitor, were both purchased from Sigma and solublized in DMSO.
Sequence,Parameter,Value,Description
1,Reagent,3 uL,1000 cells/well 1536 TC treated Black plate
3,Compound,0.5 uL,Kalypsys dispense RO 20-1724 100 uM final [A]
4,Reagent,3 uL,BD membrane potential dye
6,Compound,23 nL,Final concentration was 0.7nM to 22.9uM
8,Detector,EX 535 / EM 590 [B],Envision
Footnotes: [A] The stock 2 mM RO 20-1724 PDE inhibitor was made in 10 % DMSO. Parental cell line received 10 uM forskolin + 100 uM RO. [B] Envsion settings: Bottom Excitation 535/20 nm top emission 590/20, gain of 150 and 5 flashes per well.
Keywords: PDE, PDE-IV, cytotoxicity, flourescence, MLSMR, MLSCN, NIH Roadmap, qHTS, NCGC

Sequence of 3',5'-cyclic-AMP phosphodiesterase 4B (Homo sapiens) (Q07343 whole entry, looked up): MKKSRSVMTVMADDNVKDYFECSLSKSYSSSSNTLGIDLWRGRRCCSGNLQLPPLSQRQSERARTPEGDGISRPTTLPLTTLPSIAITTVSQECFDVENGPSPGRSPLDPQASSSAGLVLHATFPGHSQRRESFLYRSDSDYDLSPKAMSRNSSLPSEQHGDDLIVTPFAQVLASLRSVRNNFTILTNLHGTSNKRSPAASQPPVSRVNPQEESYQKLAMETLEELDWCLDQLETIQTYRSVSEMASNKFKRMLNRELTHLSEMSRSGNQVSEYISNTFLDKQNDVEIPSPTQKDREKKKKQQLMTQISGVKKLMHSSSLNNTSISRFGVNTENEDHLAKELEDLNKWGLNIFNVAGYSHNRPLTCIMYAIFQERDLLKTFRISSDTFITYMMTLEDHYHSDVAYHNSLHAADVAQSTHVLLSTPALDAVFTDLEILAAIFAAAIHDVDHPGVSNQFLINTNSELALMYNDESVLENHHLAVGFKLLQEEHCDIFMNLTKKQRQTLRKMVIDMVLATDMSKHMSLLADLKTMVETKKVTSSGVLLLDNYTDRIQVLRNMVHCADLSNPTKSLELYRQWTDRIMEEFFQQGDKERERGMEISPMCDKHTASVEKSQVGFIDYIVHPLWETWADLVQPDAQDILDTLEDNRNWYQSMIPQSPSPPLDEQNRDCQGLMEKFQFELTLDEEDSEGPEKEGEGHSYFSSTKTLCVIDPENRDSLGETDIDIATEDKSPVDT

Compound | activation (PDE inhibition) | outcome
NCC(=O)O | 12.6% | –
Nc1c[n+](N2CCOCC2)no1 | -3.64% | –
O=C(CCCCC(=O)Nc1c(I)cc(I)c(C(=O)O)c1I)Nc1c(I)cc(I)c(C(=O)O)c1I | -8.64% | –
CN(C)c1cc2c(Nc3ccc4c(cnn4Cc4ccccc4)c3)ncnc2cn1 | -19.2% | –
Cn1cnc2c(NCc3ccccc3)nc(NCCO)nc21 | 2.84% | –
Cc1ncc(CO)c(CO)c1O | 4.66% | –
CN(C(=O)C(Cl)Cl)c1ccc(OC(=O)c2ccco2)cc1 | -3.64% | –
O=C1NC(c2cccc([N+](=O)[O-])c2)=CCN1c1ccccc1O | -13.1% | –
CC(C)N(CCC(=O)c1ccc2ccccc2c1)Cc1ccccc1 | 19.6% | –
Brc1ccc([C@H]2CN3CCSC3=N2)cc1 | 3.44% | –
C[N+](C)(C)CCO | 1.33% | –
O=C(O)/C=C(\CC(=O)O)C(=O)O | 0.803% | –
COc1ccccc1N1CCN(CCN2C(=O)CC3(CCCC3)CC2=O)CC1 | -5.65% | –
NC(N)=NCCCCN=C(N)N | – | inactive
Clc1ccc2c(c1)N=C(N1CCNCC1)c1ccccc1N2 | -7.7% | –
CCOC(=O)NNc1nncc2ccccc12 | -1.97% | –

From PubChem BioAssay (NCATS)
